Source: article PMC5540273 (PLoS ONE, 2017)

Assays:
Details in all cases: concentration: 1 μM, replicates: in singlicate; n = 1
TAK1 = tested on: T1, TAK1
T1 construct: gene MAP3K7

TAOK1 = tested on: TAOK1
TAOK2 = tested on: TAOK2
TAOK3 = tested on: TAOK3
TBK1 = tested on: TBK1
TEC = tested on: TEC
TESK1 = tested on: TESK1
TGFBR1 = tested on: TGFBR1
TGFBR2 = tested on: TGFBR2
TIE1 = tested on: TIE1
TIE2 = tested on: T2, TIE2
T2 construct: gene TEK

TLK1 = tested on: TLK1
TLK2 = tested on: TLK2
TNIK = tested on: TNIK
TNK1 = tested on: TNK1
TNK2 = tested on: TNK2
TNNI3K = tested on: TNNI3K
TRKA = tested on: T3, TRKA
T3 construct: gene NTRK1

TRKB = tested on: TRKB
TRKC = tested on: T4, TRKC
T4 construct: gene NTRK3
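Note: KINOMEscan kinase panel screen.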

Structure (SMILES)	%Inh (TAK1) [%]	%Inh (TAOK1) [%]	%Inh (TAOK2) [%]	%Inh (TAOK3) [%]	%Inh (TBK1) [%]	%Inh (TEC) [%]	%Inh (TESK1) [%]	%Inh (TGFBR1) [%]	%Inh (TGFBR2) [%]	%Inh (TIE1) [%]	%Inh (TIE2) [%]	%Inh (TLK1) [%]	%Inh (TLK2) [%]	%Inh (TNIK) [%]	%Inh (TNK1) [%]	%Inh (TNK2) [%]	%Inh (TNNI3K) [%]	%Inh (TRKA) [%]	%Inh (TRKB) [%]	%Inh (TRKC) [%]
COc1cc2ncn(-c3cc(OCCCc4ccccc4)c(C(N)=O)s3)c2cc1OC [GSK205189]	0	0	0	0	15	0	4	0	0	22	0	0	0	22	12	7	0	55	0	24
Nc1nccc2scc(-c3ccc4c(c3)CCN4C(=O)Cc3ccccc3)c12 [GSK2576924]	1	2	17	10	2	16	0	7	0	55	13	22	3	0	0	0	0	49	0	0
Nc1n[nH]c2ncc(-c3ccccc3)cc12 [SB-517081]	0	0	9	2	13	6	37	0	0	18	0	0	2	1	0	21	12	17	37	31
COc1ccc(-c2cc3c(C)nc(N)nc3n([C@H]3CC[C@H](O)CC3)c2=O)cn1	21	0	0	0	90	0	7	0	6	0	0	0	0	0	0	0	0	0	0	0
COc1cccc(C2=C(N(C)c3ccccc3)C(=O)NC2=O)c1 [SB-334865]	0	0	0	0	3	2	24	29	10	0	0	4	4	0	0	19	11	0	0	23
O=C(NCCNc1ccnc(Nc2ccc(F)cc2)n1)Nc1ccc2c(c1)OCO2 [GSK1379882]	0	0	0	0	30	4	96.3	0	0	0	0	22	20	0	0	9	0	4	0	17
COc1cc(OC)cc(-c2cc3cnc(N)nc3nc2NC(=O)NC(C)(C)C)c1	42	0	0	0	0	0	13	0	7	33	18	0	0	0	14	100	0	0	0	0
COc1cc(Nc2ccnc3ccc(C(F)(F)F)cc23)cc(OC)c1OC [GW577382]	0	0	0	0	4	0	52	8	9	0	0	6	0	0	14	16	24	48	0	14
